Source: PubChem BioAssay (The Scripps Research Institute Molecular Screening Center)
Shown are actives, neighbours in structure and some others; about 2.3% of the full set was active somewhere.
PAD4 FP inh: human PAD4 inhibitors, primary screen, biochemical, fluorescence polarization, 1536-well format | hit rate 0.41% among 330,000 | inhibition, % at 6.36 µM | recombinant PAD4, RCA probe fluorescence polarization | Protein-arginine deiminase type-4 (Homo sapiens), Q9UM07;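 active = percent inhibition above a cutoff equal to the mean of all tested compounds plus 3 SD, cut at about 15% in these data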;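 also: 0% = PAD4 with RCA probe and DMSO and 100% = probe without PAD4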
Target sequence (Q9UM07 whole entry, looked up): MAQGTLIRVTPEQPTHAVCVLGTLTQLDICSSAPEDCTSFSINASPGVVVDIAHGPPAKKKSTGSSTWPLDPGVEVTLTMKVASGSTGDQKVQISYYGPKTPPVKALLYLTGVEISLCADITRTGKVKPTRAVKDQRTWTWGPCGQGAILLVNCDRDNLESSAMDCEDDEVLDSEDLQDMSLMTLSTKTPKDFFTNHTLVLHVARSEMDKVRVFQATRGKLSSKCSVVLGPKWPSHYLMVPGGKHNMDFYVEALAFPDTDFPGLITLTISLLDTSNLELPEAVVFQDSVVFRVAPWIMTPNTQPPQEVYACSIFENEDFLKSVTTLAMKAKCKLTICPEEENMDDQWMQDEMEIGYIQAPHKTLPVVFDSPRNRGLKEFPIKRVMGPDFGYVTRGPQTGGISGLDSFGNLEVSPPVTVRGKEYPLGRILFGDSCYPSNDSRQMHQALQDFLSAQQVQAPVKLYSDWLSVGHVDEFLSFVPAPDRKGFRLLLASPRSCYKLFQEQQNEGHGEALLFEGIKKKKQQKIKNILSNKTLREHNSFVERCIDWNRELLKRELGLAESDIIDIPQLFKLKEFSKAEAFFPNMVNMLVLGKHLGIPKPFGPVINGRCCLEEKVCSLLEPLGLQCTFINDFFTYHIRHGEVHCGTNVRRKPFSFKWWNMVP
Fam108B counter: mouse Fam108B serine hydrolase inhibitors, primary screen, counter-screen for RBBP9 inhibitor project, biochemical, fluorescence polarization; recombinant Fam108B, FP-Rh probe fluorescence polarization; inhibition, % at 9.51 µM; hit rate 0.33% among 300,000; AID 1947, 2009;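 active = inhibition above the screen mean inhibition plus 3 SD, computed separately per campaign, cut at about 18% in these data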;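 also: inhibitors lower polarization as less probe binds the enzyme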
GSTO1 inh: inhibitors of recombinant GSTO1, primary screen, counter-screen for RBBP9 inhibitor project, biochemical, fluorescence polarization; activity-based probe fluorescence polarization; Glutathione S-transferase omega-1 (Homo sapiens), P78417; inhibition, % at 5.96 µM; hit rate 1.1% among 300,000; AID 1974, 2009;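 active = inhibition above the campaign mean inhibition plus 3 SD, cut at about 35% in these data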;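 also: 0% = GSTO1-1 with DMSO and 100% = wells lacking GSTO1-1 enzyme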
PME-1 primary: PME-1 inhibitors via competitive probe labeling, primary screen, biochemical, fluorescence polarization, FP-Rh probe, HTS. hit rate 0.53% among 320,000. Protein phosphatase methylesterase 1 (Homo sapiens), Q9Y570. inhibition, % at 5.9 µM. recombinant PME-1;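 active = inhibition above the campaign mean of all compounds plus 3 SD, cut at about 26% in these data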;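 also: competitive labeling of PME-1 active site by serine hydrolase directed probe; 0% = PME-1 with DMSO and 100% = wells lacking PME-1 enzyme; inhibitors block probe labeling so polarization falls and inhibition rises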
pPAFAH inh: pPAFAH enzyme inhibitors, primary screen, biochemical, fluorescence polarization, human; recombinant pPAFAH, FP-rhodamine probe fluorescence polarization; hit rate 1.5% among 330,000; inhibition, % at 3.39 µM; Platelet-activating factor acetylhydrolase (Homo sapiens), Q13093;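 active = inhibition above the mean inhibition across the screen plus 3 SD, cut at about 25% in these data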;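 also: inhibitors block binding of the rhodamine activity-based probe so polarization drops; 0% = enzyme with DMSO and 100% = wells lacking pPAFAH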
* hit, by the source's call; . = no result given.

SMILES | PAD4 FP inh | Fam108B counter | GSTO1 inh | PME-1 primary | pPAFAH inh
COc1ccc(NC(=S)N(CCCN2CCOCC2)C(C)c2cc3cccc(OC)c3o2)cc1 (centres undefined) | 0 | 2 | 4 | -7 | 28*
Cc1ccc(NS(=O)(=O)c2ccc(C(=O)NCc3cccnc3)cc2)cc1 | -2 | -4 | 9 | 8 | 27*
O=S(=O)(c1ccc(F)c(F)c1F)N1CCN(C(=S)Nc2ccccc2)CC1 | -2 | -2 | 1 | -6 | -2
COc1ccc(NS(=O)(=O)c2ccc(C)c(C(=O)NCC(c3ccco3)N(C)C)c2)cc1 (centres undefined) | -3 | 0 | 3 | -7 | 5
COc1ccc(S(=O)(=O)N2CCN(C(=O)CCSc3ccccc3)CC2)cc1 | 3 | . | . | 5 | 4
Cc1cc(NC(=O)Nc2ccc(OCc3ccccc3)cc2)n(C)n1 | 1 | -1 | -2 | 0 | 2
CC(C)C(c1nnnn1C(C)(C)C)N1CCN(c2cccc(Cl)c2)CC1 (centres undefined) | 5 | 1 | 6 | 3 | 1
CSC(=Nc1ccccc1)C(C#N)c1nc2ccccc2[nH]1 (centres undefined) | -1 | -5 | -3 | 2 | 31*
O=C(COC(=O)c1ccc(S(=O)(=O)NCc2ccco2)cc1)Nc1ncc(Cl)cc1Cl | -3 | 2 | -4 | 1 | 25*
CC(=O)OCC1=C(C(=O)O)N2C(=O)C(NC(=O)c3ccc(COc4cccc(Cl)c4Cl)o3)C2SC1 (centres undefined) | -4 | -11 | -12 | -16 | 30*
O=C1NC(=O)/C(=C\c2ccc(O)cc2O)S1 | 1 | -2 | 63* | -6 | 24
N#C/C(=C\c1ccc(-c2ccc([N+](=O)[O-])cc2)o1)C(=O)Nc1nc(-c2cccs2)cs1 | -37 | 0 | -20 | 1 | 17
COc1ccc2c(c1)c(/C=N/Nc1ccc(C(=O)O)cc1)c(C)n2C | -6 | 1 | 11 | -5 | 25*
CCc1nc(N2CCN(C(C)=O)CC2)c2c3c(sc2n1)CC(C(C)(C)C)CC3 (centres undefined) | -4 | -1 | -8 | -4 | 4
CCn1c(NCc2ccccc2Cl)nc2ccccc21 | -4 | 1 | 36* | 4 | -2
COc1ccc(S(=O)(=O)N2CCC(C(=O)N3CCCCC3)CC2)cc1Cl | 0 | 1 | 2 | 3 | 8
O=C(COC(=O)c1cc(S(=O)(=O)N2CCOCC2)ccc1F)NCc1ccc2c(c1)OCO2 | 3 | . | . | . | 10
COc1ccc(NS(=O)(=O)c2cccc(C(=O)NCC(c3ccc(OC)cc3)N3CCOCC3)c2)cc1 (centres undefined) | 2 | -1 | 34 | -8 | 32*
CCCCOc1ccc(C(=O)Oc2cc(C)[nH]c(=O)c2[N+](=O)[O-])cc1 | 2 | -6 | 0 | -2 | 4
CCOc1ccc(S(=O)(=O)NCc2ccc(OC)cc2)c2cccnc12 | -2 | -2 | -3 | -8 | 0
CC(C)(C)c1ccc(/C([O-])=C(/C(=S)NCc2ccco2)[n+]2ccccc2)cc1 | -5 | 6 | 4 | -6 | 13
COc1cc(/C=N/NC(=O)c2nc(C)cc(C)n2)ccc1O | 2 | -1 | 0 | 0 | 3
COc1ccc(-c2nc3ccccc3nc2-c2ccc(OC)c(OC)c2)cc1OC | 0 | 4 | 2 | 0 | 5
COc1ccc(Nc2ccc(OC)cc2)cc1 | 1 | 6 | 36* | 4 | 10
Cc1nn(-c2ccccc2)c(Cl)c1/C=C1\SC(=S)N(CCCCCC(=O)O)C1=O | 1 | -1 | 14 | -8 | 28*
SMILES | PAD4 FP inh | Fam108B counter | GSTO1 inh | PME-1 primary | pPAFAH inh
COc1ccc(S(=O)(=O)N2CCN(c3ccccc3OC)CC2)cc1C(=O)N1CCCCC1 | 5 | 4 | 7 | -1 | 0
CCCC[n+]1ccn(-c2nc3ccccc3nc2[N-]S(=O)(=O)c2ccccc2)c1 | 0 | 2 | 13 | 0 | 1
COC(=O)NC(NS(=O)(=O)c1ccccc1)(C(=O)OC)C(F)(F)F (centres undefined) | -1 | 1 | 36* | 3 | 7
O=C(Nc1ccccc1C(=O)O)c1cc(S(=O)(=O)N2CCCCC2)c(Cl)cc1Cl | 3 | 0 | 36* | -4 | -8
O=C(CC1SC(=O)N(c2ccccc2)C1=O)Nc1ccc(Br)cc1 (centres undefined) | -17 | -1 | -49 | -3 | 32*
CC1CCc2sc(C(=O)N3CCN(c4ncccn4)CC3)cc2C1 (centres undefined) | -1 | -1 | -1 | -2 | 28*
CC1(OC(=O)CCc2ccccc2)C(=O)C=C2C=C3CCCN3C=C2C1=O (centres undefined) | -11 | 3 | 36* | 4 | 16
O=C(COc1ccc(S(=O)(=O)NC2CCCCC2)cc1)N1CCN(c2cccc(Cl)c2)CC1 | 5 | -6 | 0 | -5 | 28*
CS(=O)(=O)Nc1ccc(C(=O)Nc2ccccc2Sc2ccccc2)cc1 | 2 | 2 | 0 | 1 | 30*
c1ccc2sc(Nc3nc4cc5c(cc4s3)OCO5)nc2c1 | -2 | 3 | 0 | 47* | 11
CCOC(=O)c1cc(C#N)c(SCC(=O)Nc2ccc(C(C)=O)cc2)[nH]c1=O | 6 | -3 | -3 | -4 | 17
COc1cccc(Nc2ccc(C(=O)O)cc2N)c1 | 4 | -2 | 0 | 0 | 25*
O=c1[nH]c(C2CCN(S(=O)(=O)c3ccc(C(F)(F)F)cc3)CC2)nc2c1nnn2Cc1cccc(F)c1 | -3 | -3 | 3 | 12 | 5
Cc1nn(C)c2ncc(C(=O)c3ccccc3O)cc12 | 2 | -2 | 0 | 5 | 3
CC1CCN(C2=C(NS(=O)(=O)c3ccc(Cl)cc3)C(=O)c3ccccc3C2=O)CC1 | -7 | 7 | 31 | 6 | 14
COc1cc([C@H]2Oc3cc([C@H]4Oc5cc(O)cc(O)c5C(=O)[C@@H]4O)ccc3O[C@@H]2CO)ccc1O | -3 | 0 | 7 | 1 | 3
Oc1cccc2ccc(/C=C/c3ccccc3Br)nc12 | -7 | -1 | 9 | -3 | -4
CN1C(=O)C(=C2CCCCCC2)SC1=S | 3 | -1 | 4 | 1 | 3
COc1cc(C(=S)N2CCOCC2)cc(OC)c1OS(=O)(=O)c1ccc(Cl)cc1 | 0 | -5 | -1 | -1 | 2
COc1ccc(-n2c(C)cc(C(=O)CCl)c2C)cc1 | 2 | 1 | 97* | 10 | 3
CN(C)c1cccc(C(=O)Nc2cccc(S(=O)(=O)NC3=NCCC3)c2)c1 | 1 | 0 | 0 | 0 | 7
O=C(NCCc1ccc(Cl)cc1)C1CCCN1C(=O)Nc1ccc(F)cc1 (centres undefined) | 0 | 1 | -1 | 9 | -2
C(=N\Nc1nc2ccccc2s1)/c1ccccn1 | 1 | 4 | -11 | 13 | 9
CCOc1cc(/C=C2\N=C(SCC)SC2=O)cc([N+](=O)[O-])c1OC(C)=O | 1 | 14 | -6 | 35* | 23
CC1(OC(=O)CCc2ccccc2)C(=O)C=C2C=C(C3CC3)OC=C2C1=O (centres undefined) | -6 | 4 | 12 | 9 | 33*
Cc1nn(CC(=O)N(C)Cc2ccccc2)c(=O)c2cccn12 | 4 | 3 | 1 | -4 | 1
